Measurements reported in PubChem BioAssay (NCI).
About 83,000 compounds went through this panel and 20% of them were active in at least one assay; those are over-represented in the sample as a whole.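 Method: cells in 96-well plates; compound added at one concentration; 48 h incubation; percent growth measured; values under 10 scored active.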 Values without a mark were called inactive. Calls of active or inactive are those of the source.

Columns and labels:
Test in all cases: NCI-60 one-dose screen, 48 h (100 = growth as untreated, 0 = no growth, -100 = all killed)
Details in all cases: 10 µM unless noted
[1] = tested on: RPMI-8226 leukemia
[2] = tested on: OVCAR-8 ovarian
[3] = tested on: OVCAR-5 ovarian
[4] = tested on: OVCAR-4 ovarian
[5] = tested on: SK-OV-3 ovarian
[6] = tested on: IGROV1 ovarian
[7] = tested on: OVCAR-3 ovarian
[8] = tested on: HS 578T breast
[9] = tested on: NCI/ADR-RES ovarian
[10] = tested on: T-47D breast
[11] = tested on: BT-549 breast
[12] = tested on: MDA-MB-435 melanoma
[13] = tested on: SW-620 colon
[14] = tested on: MCF7 breast
[15] = tested on: HCT-116 colon
[16] = tested on: HCC-2998 colon
[17] = tested on: KM12 colon

## Nc1ccc2c(c1)c(N)nn2C(=O)Nc1ccc(Cc2ccccc2)cc1
[1]
  growth: 28.2%
[2]
  growth: 83.5%
[3]
  growth: 67.2%
[4]
  growth: 56.2%
[5]
  growth: 107%
[6]
  growth: 83.4%
[7]
  growth: 70.1%
[8]
  growth: 101%
[9]
  growth: 78%
[10]
  growth: 60.4%
[11]
  growth: 86.4%
[12]
  growth: 68.9%
[13]
  growth: 93.4%
[14]
  growth: 64.3%
[15]
  growth: 52.5%
[16]
  growth: 36.9%
[17]
  growth: 65.3%

## Cn1ccc2c(c1=O)C(=O)c1nccc3c1c-2nc1ccccc13
[1]
  growth: -29% (active)
[2]
  growth: -58.5% (active)
[3]
  growth: 69%
[4]
  growth: -44.9% (active)
[5]
  growth: 92.3%
[6]
  growth: 44.6%
[7]
  growth: -96.3% (active)
[8]
  growth: 96.8%
[9]
  growth: 41%
[10]
  growth: 84.9%
[11]
  growth: 87.4%
[12]
  growth: 76.4%
[13]
  growth: -76.3% (active)
[14]
  growth: -59.1% (active)
[15]
  growth: -94.3% (active)
[16]
  growth: -96.2% (active)
[17]
  growth: -88.1% (active)

## Cc1cc(=O)oc2c1ccc1oc(C#N)c(C)c12
[1]
  growth: 88.9%
[2]
  growth: 99.5%
[3]
  growth: 92.4%
[4]
  growth: 93.1%
[5]
  growth: 107%
[6]
  growth: 106%
[7]
  growth: 98.6%
[8]
  growth: 91.2%
[9]
  growth: 96.2%
[10]
  growth: 88.6%
[11]
  growth: 94%
[12]
  growth: 95.5%
[13]
  growth: 95.7%
[14]
  growth: 102%
[15]
  growth: 89.9%
[16]
  growth: 106%
[17]
  growth: 104%

## CCOc1ccccc1-n1c(CN2CCN(C(=O)COc3ccc(CNCCCCCCN4C5CCCC4CC(OC(=O)Nc4cc(C)ccc4OC)C5)cc3)CC2)nc2ccccc2c1=O (configuration not stated)
[1]
  growth: -56.8% (active)
[2]
  growth: -88.4% (active)
[3]
  growth: -91.5% (active)
[4]
  growth: -84.7% (active)
[5]
  growth: -98.7% (active)
[6]
  growth: -77.4% (active)
[7]
  growth: -91.6% (active)
[8]
  growth: -42.2% (active)
[9]
  growth: 67%
[10]
  growth: -66.8% (active)
[11]
  growth: -90.8% (active)
[12]
  growth: -97% (active)
[13]
  growth: -86.8% (active)
[14]
  growth: -78.3% (active)
[15]
  growth: -91.5% (active)
[16]
  growth: -87.7% (active)
[17]
  growth: -87.2% (active)

## CCCCC1CCCCN1C(=O)OCC (configuration not stated)
[1]
  growth: 118%
[2]
  growth: 106%
[3]
  growth: 98.4%
[4]
  growth: 112%
[5]
  growth: 99.1%
[6]
  growth: 112%
[7]
  growth: 112%
[8]
  growth: 116%
[9]
  growth: 113%
[10]
  growth: 89.2%
[11]
  growth: 73.9%
[12]
  growth: 111%
[13]
  growth: 106%
[14]
  growth: 107%
[15]
  growth: 94%
[16]
  growth: 101%
[17]
  growth: 123%

## COc1cc(/C=C2\C(=O)ON=C2C)cc(OC)c1OC
[1]
  growth: 95.9%
[2]
  growth: 99.7%
[3]
  growth: 99.3%
[4]
  growth: 104%
[5]
  growth: 98.9%
[6]
  growth: 101%
[7]
  growth: 101%
[8]
  growth: 92%
[9]
  growth: 100%
[10]
  growth: 97.9%
[11]
  growth: 112%
[12]
  growth: 102%
[13]
  growth: 97.7%
[14]
  growth: 97%
[15]
  growth: 104%
[16]
  growth: 94.5%
[17]
  growth: 100%

## COc1ccc(/C=C/c2c(C(=O)/C=C/c3cccs3)c(C)nc3ccccc23)cc1
[1]
  growth: 56.6%
[2]
  growth: 77%
[3]
  growth: 97%
[4]
  growth: 68.7%
[5]
  growth: 79.7%
[6]
  growth: 46%
[7]
  growth: 83.6%
[8]
  growth: 84.1%
[9]
  growth: 74.1%
[10]
  growth: 47.8%
[11]
  growth: 94.3%
[12]
  growth: 68.5%
[13]
  growth: 82.5%
[14]
  growth: 53.9%
[15]
  growth: 47.5%
[16]
  growth: 85.6%
[17]
  growth: 78.9%

## COc1cc(C2CC(=O)Nc3c2c(C)nn3-c2nc3ccccc3[nH]2)c(OC)c2c1OCO2 (configuration not stated)
[1]
  growth: 60.1%
[2]
  growth: 67.9%
[3]
  growth: 105%
[4]
  growth: 76%
[5]
  growth: 81.7%
[6]
  growth: 63.1%
[7]
  growth: 68.8%
[8]
  growth: 53.1%
[9]
  growth: 63.2%
[10]
  growth: 67.2%
[11]
  growth: 76%
[12]
  growth: -20.2% (active)
[13]
  growth: 47.1%
[14]
  growth: 45.3%
[15]
  growth: 61.6%
[16]
  growth: 97.5%
[17]
  growth: 52.1%

## O=C(NCCc1ccc(O)c(O)c1)C12CC3CC(CC(C3)C1)C2
[1]
  growth: 22.5%
[2]
  growth: 95.6%
[3]
  growth: 66.3%
[4]
  growth: 87.3%
[5]
  growth: 86.7%
[6]
  growth: 56.1%
[7]
  growth: 86%
[8]
  growth: 83.3%
[9]
  growth: 61.1%
[10]
  growth: 93.1%
[11]
  growth: 92.7%
[12]
  growth: 107%
[13]
  growth: 91%
[14]
  growth: 89.4%
[15]
  growth: 82.6%
[16]
  growth: 115%
[17]
  growth: 117%

## COc1cc(/C=C/C(=O)c2c(C)nc3ccccc3c2/C=C/c2ccc(C)cc2)cc(OC)c1OC
[1]
  growth: -13.4% (active)
[2]
  growth: 17%
[3]
  growth: 17.7%
[4]
  growth: 39.5%
[5]
  growth: 58.6%
[6]
  growth: 21%
[7]
  growth: 15.6%
[8]
  growth: 46.7%
[9]
  growth: 9.69% (active)
[10]
  growth: 19%
[11]
  growth: 35.6%
[12]
  growth: 11.1%
[13]
  growth: 3.22% (active)
[14]
  growth: 17.1%
[15]
  growth: -70.3% (active)
[16]
  growth: -21.3% (active)
[17]
  growth: 13.2%

## CC1=C(SCCC(=O)OC(C[Se]C2=C(C)C(=O)c3ccccc3C2=O)C(=O)NCCCCCC(=O)OCc2ccccc2)C(=O)c2ccccc2C1=O (configuration not stated)
[1]
  growth: 30.2%
[2]
  growth: 39%
[3]
  growth: 44.6%
[4]
  growth: 53.2%
[5]
  growth: 32.7%
[6]
  growth: 25%
[7]
  growth: 21%
[8]
  growth: 34%
[9]
  growth: 21.1%
[10]
  growth: 49.9%
[11]
  growth: 67.3%
[12]
  growth: 25.1%
[13]
  growth: 45.7%
[14]
  growth: 28.2%
[15]
  growth: 4.77% (active)
[16]
  growth: 32%
[17]
  growth: 19.8%

## COc1cc(C2CC(=O)Nc3c2c(C)nn3-c2nc3ccccc3[nH]2)cc2c1OCC(=O)N2 (configuration not stated)
[1]
  growth: 74.1%
[2]
  growth: 34.9%
[3]
  growth: 101%
[4]
  growth: 73.2%
[5]
  growth: 28.6%
[6]
  growth: 60.4%
[7]
  growth: 13.6%
[8]
  growth: 26.7%
[9]
  growth: 93.2%
[10]
  growth: 83.6%
[11]
  growth: 65.9%
[12]
  growth: 48.5%
[13]
  growth: 52.4%
[14]
  growth: 56.9%
[15]
  growth: 107%
[16]
  growth: 103%
[17]
  growth: 70.8%

## CCN1C(=O)N(CC)C2Nn3c(s/c(=C4\C(=O)N(C)c5ccccc54)c3=O)=NC21 (configuration not stated)
[1]
  growth: 48.2%
[2]
  growth: 38%
[3]
  growth: 53.8%
[4]
  growth: 59.6%
[5]
  growth: 63.4%
[6]
  growth: 43.3%
[7]
  growth: 8.52% (active)
[8]
  growth: 38.3%
[9]
  growth: 6.8% (active)
[10]
  growth: 27.5%
[11]
  growth: 53.9%
[12]
  growth: -59.6% (active)
[13]
  growth: 26.3%
[14]
  growth: 13.5%
[15]
  growth: 11.1%
[16]
  growth: 88.6%
[17]
  growth: 29.8%

## O=C(/C=C/c1c(Cl)nc2sccn12)c1ccc(F)c(F)c1
[1]
  growth: 55.6%
[2]
  growth: 92.7%
[3]
  growth: 76.2%
[4]
  growth: 79.4%
[5]
  growth: 71.3%
[6]
  growth: 87.5%
[7]
  growth: 81.7%
[8]
  growth: 73.3%
[9]
  growth: 85.6%
[10]
  growth: 50.3%
[11]
  growth: 71.6%
[12]
  growth: 82.6%
[13]
  growth: 77.3%
[14]
  growth: 45.2%
[15]
  growth: 69.5%
[16]
  growth: 85.6%
[17]
  growth: 83%

## COc1cc(C2CC(=O)Nc3c2c(C)nn3-c2nc3ccccc3[nH]2)c(OC)c(OC)c1OC (configuration not stated)
[1]
  growth: 55.1%
[2]
  growth: 47.4%
[3]
  growth: 104%
[4]
  growth: 73.1%
[5]
  growth: 40%
[6]
  growth: 76.9%
[7]
  growth: 12.2%
[8]
  growth: 25.5%
[9]
  growth: 57.7%
[10]
  growth: 40.8%
[11]
  growth: 52.7%
[12]
  growth: -36.4% (active)
[13]
  growth: 26.7%
[14]
  growth: 25.4%
[15]
  growth: 23.5%
[16]
  growth: 95.2%
[17]
  growth: 35.1%

## c1coc(-c2c3ccc(=[N+]4CCCCC4)cc-3oc3cc(N4CCCCC4)ccc23)c1
[1]
  growth: -42.7% (active)
[2]
  growth: -61% (active)
[3]
  growth: -91.8% (active)
[4]
  growth: -41.9% (active)
[5]
  growth: -95.2% (active)
[6]
  growth: -67.5% (active)
[7]
  growth: -99.2% (active)
[8]
  growth: -35.6% (active)
[9]
  growth: -60.2% (active)
[10]
  growth: -50.4% (active)
[11]
  growth: -82.8% (active)
[12]
  growth: -68.1% (active)
[13]
  growth: -80% (active)
[14]
  growth: -69.7% (active)
[15]
  growth: -95.2% (active)
[16]
  growth: -96.5% (active)
[17]
  growth: -93.3% (active)
